The results in this text go back to PubChem BioAssay (EPA / NIEHS).

Assay [1] can be described thus: ATG_CRE_CIS: Attagene CIS-FACTORIAL HepG2 Assay for human cAMP Responsive Element (CRE) binding protein 3 (AID 2282926). Particulars: HepG2 CRE cis-reporter, Attagene multiplexed mRNA; actives raise or lower the signal. In outline:
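We dosed HepG2 cells bearing multiple cis-promoter reporter units for 24 h and measured reporter mRNA by RT-PCR with capillary electrophoresis detection. Bidirectional concentration-response fitting used DMSO as negative control.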

For assay [2], the target named is CCAAT/enhancer-binding protein beta (Homo sapiens) (UniProt P17676). Briefly: ATG_C_EBP_CIS: Attagene CIS-FACTORIAL HepG2 Assay for human CCAAT/Enhancer Binding Protein (C/EBP) beta (AID 2282927). As to conditions: HepG2 Attagene cis-factorial transcription factor reporter; actives raise or lower the signal. The essentials:
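HepG2 transiently transfected with multiplexed reporter units under cis-regulatory promoters reporting endogenous C/EBPb activity. After 24 h exposure, reporter mRNA assayed by RT-PCR, fluorescent labelling, HpaI digestion and capillary electrophoresis; bidirectional fitting versus DMSO.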

The nature of assay [3]: ATG_CMV_CIS: Attagene CIS-FACTORIAL HepG2 Assay for human CMV (Internal Marker) (AID 2282928).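 Note: endpoint acts as a background internal control marker rather than a target.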 As to conditions: HepG2 CMV promoter reporter, transcription factor profiling; actives raise or lower the signal. In outline: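 CMV internal-marker background readout in transiently transfected HepG2 cells bearing cis-regulated reporter units. Reporter mRNA is measured 24 h after dosing by RT-PCR and capillary electrophoresis, with bidirectional fitting against DMSO.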

The nature of assay [4]: ATG_DR4_LXR_CIS: Attagene CIS-FACTORIAL HepG2 Assay for human Liver X Receptor (LXR), DR4 submotif (AID 2282929). As to conditions: HepG2 Attagene DR4 cis-reporter, mRNA transcription; actives raise or lower the signal. The essentials: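 Cells were transfected with multiple reporter transcription units, exposed to chemicals for 24 hours, then lysed for RNA. Reporter mRNA induction was measured by RT-PCR with capillary electrophoresis detection and fitted in both directions relative to DMSO.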

Assay [5] addresses Aryl hydrocarbon receptor (Homo sapiens) (UniProt P35869). The assay can be described thus: ATG_Ahr_CIS: Attagene CIS-FACTORIAL HepG2 Assay for human Aryl Hydrocarbon Receptor (Ahr) (AID 2282930). Particulars: HepG2 AhR cis-factorial reporter transcription; actives raise or lower the signal. The essentials:
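HepG2 cells transiently transfected with cis-element-driven multiplexed reporter units; endogenous AhR activity read as reporter mRNA 24 h after dosing, via RT-PCR, 6-FAM labelling, HpaI digestion and capillary electrophoresis. Bidirectional fit relative to DMSO.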

The nature of assay [6]: ATG_AP_1_CIS: Attagene CIS-FACTORIAL HepG2 Assay for human Activator Protein 1 (AP-1) (AID 2282931). As to conditions: HepG2 Attagene cis-factorial AP-1 reporter mRNA; actives raise or lower the signal. In outline: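 Endogenous transcription-factor activity in human HepG2 liver cells is read through a cis-promoter reporter transcript, sampled 24 h after dosing. Detection uses RT-PCR with capillary electrophoresis; values come from bidirectional fitting relative to DMSO.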

A short description of assay [7]: ATG_AP_2_CIS: Attagene CIS-FACTORIAL HepG2 Assay for human Activator Protein 2 (AP-2) (AID 2282932). Particulars: HepG2 AP-2 cis-reporter, Attagene transcription factor profiling; actives raise or lower the signal. In outline:
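Multiplexed mRNA reporter assay in HepG2: cis-regulated units report endogenous factor activity after 24 h treatment. Fluorescence from capillary electrophoresis of RT-PCR products gives the signal, with DMSO as baseline.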

Assay [8] in a line: ATG_BRE_CIS: Attagene CIS-FACTORIAL HepG2 Assay for human Bone Morphogenetic Protein (BMP) Response Element (BRE) (AID 2282933). Particulars: HepG2 BMP response element reporter, Attagene transcription factor profiling; actives raise or lower the signal. In outline:
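HepG2 cells transiently transfected with multiplexed cis-element reporter units were dosed with chemical for 24 h. Reporter mRNA was measured by RT-PCR with fluorescent labelling, HpaI digestion and capillary electrophoresis; bidirectional fitting relative to DMSO.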

The target of assay [9] is Retinoic acid receptor alpha (Homo sapiens) (UniProt P10276). Briefly: ATG_DR5_RAR_CIS: Attagene CIS-FACTORIAL HepG2 Assay for human Retinoic Acid Receptor Alpha (RARE), DR5 submotif (AID 2282934). As to conditions: HepG2 Attagene cis-factorial RARE DR5 reporter, mRNA; actives raise or lower the signal. The essentials: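 HepG2 cells transiently transfected with multiplexed reporter units; DR5 cis-element drives reporter through endogenous transcription factors. After 24 h dosing, reporter mRNA quantified by RT-PCR, fluorescent labeling, HpaI digestion and capillary electrophoresis; bidirectional fitting versus DMSO.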

The target in assay [10] is Transcription factor E2F1 (Homo sapiens) (UniProt Q01094). The assay can be described thus: ATG_E2F_CIS: Attagene CIS-FACTORIAL HepG2 Assay for human E2F Transcription Factor 1 (AID 2282935). As to conditions: HepG2 Attagene cis-reporter, E2F reporter RNA transcripts; actives raise or lower the signal. The essentials: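 Measures reporter transcript levels via RT-PCR with capillary electrophoresis detection in HepG2 cells harboring cis-regulated reporter units; 24 h post-dose; bidirectional curve fitting with DMSO as baseline.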

Assay [11] is described as follows: ATG_E_Box_CIS: Attagene CIS-FACTORIAL HepG2 Assay for human Enhancer Box (E-box) (AID 2282936). Particulars: HepG2 E-box cis-reporter transcription, actives raise or lower the signal. The essentials: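 First, HepG2 cells receive multiple cis-regulated reporter constructs by transient transfection. Next, chemicals are applied for 24 h. Finally, reporter mRNA is quantified via RT-PCR and capillary electrophoresis, with DMSO as baseline.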

Assay [12] in a line: ATG_M_61_CIS: Attagene CIS-FACTORIAL HepG2 Assay for M61 Transcription Factor (Internal Marker) (AID 2282937). Particulars: HepG2 Attagene CIS-FACTORIAL M61 internal marker reporter; actives raise or lower the signal. In outline:
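Cells were transfected with reporter units under cis-regulatory promoters, treated with chemicals for 24 h, then lysed for RNA. Reporter transcripts were quantified by RT-PCR and capillary electrophoresis, and activity was fitted bidirectionally against DMSO.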

A short description of assay [13]: ATG_M_19_CIS: Attagene CIS-FACTORIAL HepG2 Assay for M19 Transcription Factor (Internal Marker) (AID 2282939). As to conditions: HepG2 Attagene CIS-FACTORIAL M19 internal marker reporter; actives raise or lower the signal. The essentials: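 HepG2 cells transiently transfected with cis-regulated multiple reporter transcription units were dosed for 24 h; reporter mRNA was quantified by RT-PCR, 6-FAM primer-extension labelling, HpaI digestion and capillary electrophoresis, with bidirectional fitting against DMSO baseline.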

A short description of assay [14]: ATG_ERE_CIS: Attagene CIS-FACTORIAL HepG2 Assay for Estrogen Response Element (ERE) (AID 2282940). Particulars: HepG2 ERE cis-reporter, Attagene RNA transcript; actives raise or lower the signal. The essentials:
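HepG2 cells transiently transfected with cis-promoter-driven multiplexed reporter transcription units report endogenous TF activity. After 24 h compound exposure, reporter mRNA is quantified by RT-PCR with capillary electrophoresis fluorescence; bidirectional fitting versus DMSO baseline.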

A short description of assay [15]: ATG_Ets_CIS: Attagene CIS-FACTORIAL HepG2 Assay for human Erythroblast Transformation Specific (ETS) (AID 2282941). Particulars: HepG2 ETS cis-reporter transcription, actives raise or lower the signal. The essentials:
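HepG2 cells transfected with multiple cis-regulated reporter units measuring endogenous ETS-driven transcription, 24 h after dosing. Reporter mRNA quantified by RT-PCR with capillary electrophoresis; bidirectional fit relative to DMSO.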

Assay [16] addresses Hepatocyte nuclear factor 3-beta (Homo sapiens) (UniProt Q9Y261). Briefly: ATG_FoxA2_CIS: Attagene CIS-FACTORIAL HepG2 Assay for human Forkhead box A2 (FOXA2) (AID 2282942). As to conditions: HepG2 cis-reporter transcription factor activity, 24 h; actives raise or lower the signal. In outline:
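Endogenous transcription factor activity was read in HepG2 cells carrying transiently transfected cis-promoter reporter units. After 24 h dosing, reporter mRNA was quantified by RT-PCR and capillary electrophoresis, and values fitted bidirectionally versus DMSO.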

Assay [17] is described as follows: ATG_FoxO_CIS: Attagene CIS-FACTORIAL HepG2 Assay for human Forkhead box O (FoxO) (AID 2282943). As to conditions: HepG2 Attagene cis-reporter, FoxO element, mRNA; actives raise or lower the signal. In outline:
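HepG2 cells transiently transfected with cis-element-driven reporter units report endogenous FoxO activity. After 24 h chemical exposure, reporter mRNA quantified by RT-PCR, fluorescent labeling, HpaI digestion and capillary electrophoresis; bidirectional fit versus DMSO.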

A short description of assay [18]: ATG_GATA_CIS: Attagene CIS-FACTORIAL HepG2 Assay for human GATA Binding Protein (AID 2282944). Particulars: HepG2 GATA cis-element reporter, Attagene multiplex mRNA; actives raise or lower the signal. In outline:
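HepG2 cells transiently transfected with multiplexed cis-element reporter units reflecting endogenous transcription factor activity; reporter mRNA measured after 24 h dosing by RT-PCR, 6-FAM labeling, HpaI digestion and capillary electrophoresis. Bidirectional fitting versus DMSO baseline.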

Assay [19] is described as follows: ATG_GLI_CIS: Attagene CIS-FACTORIAL HepG2 Assay for human Zinc Finger Protein GLI1 (AID 2282945). Particulars: HepG2, Attagene cis-factorial reporter mRNA, GLI element; actives raise or lower the signal. The essentials: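 Transiently transfected HepG2 cells report endogenous transcription factor activity via cis-element-driven reporter units. After 24 h compound exposure, reporter mRNA was measured by RT-PCR with capillary electrophoresis; bidirectional fitting against DMSO baseline.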

A short description of assay [20]: ATG_EGR_CIS: Attagene CIS-FACTORIAL HepG2 Assay for human Early Growth Response 1 (EGR1) (AID 2282938). Particulars: HepG2 Attagene CIS-FACTORIAL EGR reporter mRNA; actives raise or lower the signal. In outline:
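Endogenous TF activity in HepG2 liver cells was gauged through cis-promoter reporter constructs transiently transfected. After 24 h dosing, reporter mRNA was quantified by RT-PCR and capillary electrophoresis, and curves fitted in both directions versus DMSO.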

Active and inactive are the calls of the source. Rule for the calls: active = hit-call score of the fitted dose curve at least 0.9, where 1 is the maximum; inactive = score below 0.9.

Sequence of Retinoic acid receptor alpha (Homo sapiens) (P10276 whole entry, looked up): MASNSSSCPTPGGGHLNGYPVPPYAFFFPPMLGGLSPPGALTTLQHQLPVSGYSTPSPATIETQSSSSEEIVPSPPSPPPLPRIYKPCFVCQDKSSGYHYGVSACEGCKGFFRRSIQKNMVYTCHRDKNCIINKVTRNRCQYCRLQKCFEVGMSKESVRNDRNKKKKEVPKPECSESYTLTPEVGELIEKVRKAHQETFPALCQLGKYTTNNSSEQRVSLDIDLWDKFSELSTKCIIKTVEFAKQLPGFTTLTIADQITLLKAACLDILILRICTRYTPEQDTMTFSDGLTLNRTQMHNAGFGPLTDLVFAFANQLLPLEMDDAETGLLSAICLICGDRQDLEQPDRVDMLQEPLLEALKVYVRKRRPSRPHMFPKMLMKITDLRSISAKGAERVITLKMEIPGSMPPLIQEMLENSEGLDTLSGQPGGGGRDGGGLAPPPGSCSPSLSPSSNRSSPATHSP
Sequence of Aryl hydrocarbon receptor (Homo sapiens) (P35869 whole entry, looked up): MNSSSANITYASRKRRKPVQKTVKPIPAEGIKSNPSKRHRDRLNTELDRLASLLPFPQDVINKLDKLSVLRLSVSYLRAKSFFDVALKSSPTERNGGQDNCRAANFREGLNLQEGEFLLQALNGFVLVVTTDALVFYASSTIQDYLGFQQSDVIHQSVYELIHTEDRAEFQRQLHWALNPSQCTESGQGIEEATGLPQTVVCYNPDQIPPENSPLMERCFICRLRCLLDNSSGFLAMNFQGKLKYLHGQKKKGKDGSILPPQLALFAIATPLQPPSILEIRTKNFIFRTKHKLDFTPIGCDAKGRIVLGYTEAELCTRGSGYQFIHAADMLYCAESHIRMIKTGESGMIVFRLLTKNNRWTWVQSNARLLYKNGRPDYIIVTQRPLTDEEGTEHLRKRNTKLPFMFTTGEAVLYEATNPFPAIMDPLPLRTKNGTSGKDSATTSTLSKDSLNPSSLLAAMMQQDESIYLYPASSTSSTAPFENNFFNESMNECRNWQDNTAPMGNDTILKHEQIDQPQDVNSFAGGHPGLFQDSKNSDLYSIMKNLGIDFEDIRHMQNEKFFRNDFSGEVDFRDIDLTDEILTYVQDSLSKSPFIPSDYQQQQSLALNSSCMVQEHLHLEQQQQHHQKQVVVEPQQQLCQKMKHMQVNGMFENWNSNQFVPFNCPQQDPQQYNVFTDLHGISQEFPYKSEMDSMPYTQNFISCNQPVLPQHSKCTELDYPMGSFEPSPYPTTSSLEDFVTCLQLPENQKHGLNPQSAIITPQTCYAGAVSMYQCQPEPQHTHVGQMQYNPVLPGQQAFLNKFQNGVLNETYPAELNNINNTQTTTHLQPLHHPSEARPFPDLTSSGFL
Sequence of Transcription factor E2F1 (Homo sapiens) (Q01094 whole entry, looked up): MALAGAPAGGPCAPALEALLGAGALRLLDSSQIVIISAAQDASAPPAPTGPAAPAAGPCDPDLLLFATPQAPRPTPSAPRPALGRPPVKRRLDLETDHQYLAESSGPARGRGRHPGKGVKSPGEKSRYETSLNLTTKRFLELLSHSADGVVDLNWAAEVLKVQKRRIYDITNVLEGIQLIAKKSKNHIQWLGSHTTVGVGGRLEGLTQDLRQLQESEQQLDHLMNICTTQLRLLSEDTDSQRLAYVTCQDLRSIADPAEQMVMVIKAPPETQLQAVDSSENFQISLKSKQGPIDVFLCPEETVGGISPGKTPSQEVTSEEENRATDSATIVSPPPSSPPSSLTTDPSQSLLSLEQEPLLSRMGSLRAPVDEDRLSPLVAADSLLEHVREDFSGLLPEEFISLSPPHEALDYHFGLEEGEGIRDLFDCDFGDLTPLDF
Sequence of Hepatocyte nuclear factor 3-beta (Homo sapiens) (Q9Y261 whole entry, looked up): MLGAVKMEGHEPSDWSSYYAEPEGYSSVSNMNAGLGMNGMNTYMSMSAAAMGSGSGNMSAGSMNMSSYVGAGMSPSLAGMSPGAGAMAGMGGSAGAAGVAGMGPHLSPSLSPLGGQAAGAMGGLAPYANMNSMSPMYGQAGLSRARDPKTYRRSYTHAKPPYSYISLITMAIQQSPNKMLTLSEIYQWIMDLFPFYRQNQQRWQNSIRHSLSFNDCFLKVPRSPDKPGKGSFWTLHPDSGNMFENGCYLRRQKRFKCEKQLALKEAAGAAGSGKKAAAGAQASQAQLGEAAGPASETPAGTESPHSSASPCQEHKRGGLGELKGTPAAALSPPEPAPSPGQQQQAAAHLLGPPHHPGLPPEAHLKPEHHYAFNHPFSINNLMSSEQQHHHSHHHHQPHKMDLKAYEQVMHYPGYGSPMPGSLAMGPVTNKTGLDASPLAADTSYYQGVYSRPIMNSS
Sequence of CCAAT/enhancer-binding protein beta (Homo sapiens) (P17676 whole entry, looked up): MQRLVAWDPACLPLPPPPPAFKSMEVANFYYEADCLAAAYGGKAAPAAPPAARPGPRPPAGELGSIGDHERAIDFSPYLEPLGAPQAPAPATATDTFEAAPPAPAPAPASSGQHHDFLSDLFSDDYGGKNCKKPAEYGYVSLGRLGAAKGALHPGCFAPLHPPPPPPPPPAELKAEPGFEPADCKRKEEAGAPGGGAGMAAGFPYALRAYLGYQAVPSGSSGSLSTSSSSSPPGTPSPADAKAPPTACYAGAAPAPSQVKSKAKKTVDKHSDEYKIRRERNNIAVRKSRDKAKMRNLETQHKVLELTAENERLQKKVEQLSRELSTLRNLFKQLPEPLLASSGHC

Take `O=C(N[C@H](CO)[C@H](O)c1ccc([N+](=O)[O-])cc1)C(Cl)Cl`: the outcome in [1], in assay [2], in [3], in assay [4], in [5] and in assay [6] was inactive. In addition, the result in [7], in [8], in assay [9], in assay [10], in [11] and in [12] was inactive. Moreover, the call in assay [13], in assay [14], in [15], in [16], in assay [17] and in assay [18] was inactive. Also, the result in [19] was inactive.

For `OC[C@H]1O[C@@](CO)(O[C@H]2O[C@H](CO)[C@@H](O)[C@H](O)[C@H]2O)[C@@H](O)[C@@H]1O`, the compound was classed as inactive in assay [1], in assay [2], in assay [3], in [4], in [5] and in [6]. In addition, the call in [7], in assay [8], in [9], in assay [10], in [11] and in [12] was inactive. For the same compound, the compound was called inactive in assay [13], in assay [14], in [15], in assay [16], in assay [17] and in assay [18]. Moreover, the outcome in assay [19] was inactive.

Take `COc1cc2c(c(OC)c1OC)-c1ccc(OC)c(=O)cc1[C@@H](NC(C)=O)CC2`: the compound was classed as inactive in assay [1], in [2], in [4], in [5], in assay [9] and in assay [12]. For the same compound, the compound was classed as inactive in [20], in assay [13], in assay [14], in assay [15], in assay [16] and in [17]. In addition, the compound was called inactive in [18] and in [19]. Besides, the concentration at half-maximal activity (AC50) in assay [3] was 70.3 nM (active); in assay [6] it was 123 nM (active); in [7], 61100 nM (active); in assay [8], 4600 nM (active); in assay [11], 592 nM (active).

For `CNC(C)=O`, the compound was classed as inactive in [1], in [2], in [3], in [4], in assay [5] and in assay [6]. Further, the result in assay [7], in [8], in assay [9], in assay [11], in assay [12] and in [20] was inactive. The outcome in assay [13], in assay [14], in [15], in assay [16], in [17] and in assay [18] was inactive. The result in [19] was inactive.

For the compound `O=S(=O)(O)c1ccc(N=Nc2c(O)ccc3cc(S(=O)(=O)O)ccc23)cc1`, the compound was classed as inactive in assay [1], in [2], in assay [3], in [4], in assay [5] and in [6]. Also, the compound was classed as inactive in assay [7], in assay [8], in [9], in [10], in assay [11] and in assay [12]. Besides, the compound was classed as inactive in [20], in assay [13], in [14], in assay [15], in assay [16] and in [17]. Also, the outcome in assay [18] and in assay [19] was inactive.

Take `OCCC(F)(F)C(F)(F)C(F)(F)C(F)(F)F`: the result in assay [1], in assay [2], in assay [3], in [4], in [5] and in assay [6] was inactive. Also, the compound was classed as inactive in [7], in [8], in [9], in [11], in assay [12] and in [13]. For the same compound, the compound was classed as inactive in assay [14], in assay [15], in [16], in assay [17], in assay [18] and in [19].

The AC50 is the concentration giving half of the maximal activity seen.
